Pf growth 48h: Primary qHTS for delayed death inhibitors of the malarial parasite plastid, 48 hour incubation; AID 504832, 2011; Potency, µM (series often up to 28.7 µM), usual class: inhibitors; 5.9% of 310,000 active; P. falciparum luciferase growth in erythrocytes, 48 h
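Cell-based growth assay: transgenic P. falciparum expressing firefly luciferase, cultured in red cells within RPMI 1640 containing 0.5% w/v Albumax, 24 mM bicarbonate and gentamycin. A drop in luciferase activity indicates inhibition.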
AMA1 RON2 block: qHTS for Inhibitors of AMA1-RON; Towards Development of Antimalarial Drug Lead: Primary Screen; Plasmodium falciparum AMA1 (3D7) - RON2 peptide interaction; AlphaScreen AMA1-biotinylated RON2 peptide binding; Potency, µM (top dose mostly 58.2 µM), usual class: inhibitors; 0.2% of 360,000 active; note: nearly all actives have a fitted effect of over 45% in size
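AMA1 (3D7) with his tag at 25 nM final met compounds first, then biotinylated RON2 peptide at 25 nM; detection used donor plus acceptor beads, 10 µg/mL apiece, read by AlphaScreen after 30 min at room temperature.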
Pf growth 96h: Primary qHTS for delayed death inhibitors of the malarial parasite plastid, 96 hour incubation. 6.9% of 320,000 active. P. falciparum luciferase reporter growth, 96 h. Potency, µM (series often up to 28.7 µM), actives largely listed as inhibitors. AID 504834, 2011
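P. falciparum expressing integrated firefly luciferase grown in erythrocytes (2% hematocrit, 0.05% parasitemia final) with compounds for 96 hours at 37 C, 5% CO2. Growth inhibition read as loss of luminescence after adding luciferase detection reagent.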
SARS PLP yeast: qHTS of Yeast-based Assay for SARS-CoV PLP. S. cerevisiae expressing SARS-CoV PLpro, growth rescue. Potency, µM (highest dose often 32.9 µM), hits mostly activators. 0.19% of 330,000 active; calls by dose curve; note: nearly all actives have a fitted effect of over 55% in size
Each line names hits and unclear results; the compound was inactive in the other large screens; ! = not active in a repeat. Only some compounds are listed: those with a hit (about 9.4% of all), similar ones and a draw of the others. Unless noted, calls come from the whole dose curve; as a rule, active = well fitted curve in the direction sought with a large enough effect; inconclusive = small, poorly fitted or top-dose-only effect, or another doubt; inactive = no such curve, though single readings can be large; an effect the other way counts as inactive or inconclusive.

O=C(c1ccoc1)N1CCC2(CC1)Oc1ccc(F)cc1C(=O)C21CC(c2ccccc2)=NO1 (stereo not given)	Pf growth 48h inconclusive, Pf growth 96h 12µM
CCC(C)N1C(=O)CCC1C(=O)NCCc1ccc(Cl)cc1 (stereo not given)	Pf growth 96h inconclusive
O=C(CN1CCN(C(=O)c2cncn2-c2ccccc2)CC1)Nc1ccccc1Cl	Pf growth 48h inconclusive, Pf growth 96h 15µM
O=C1C=C(c2cccc(CO)c2)C[C@@H](c2ccc(F)cc2)C1	Pf growth 48h 2.33µM, Pf growth 96h 2.08µM
COc1ccc(Sc2nc(-c3ccccn3)ncc2OC)cc1	Pf growth 48h 3.3µM, Pf growth 96h 3.3µM
C[N+]1(C)[C@@H]2CC(OC(=O)[C@H](CO)c3ccccc3)C[C@H]1[C@@H]1O[C@@H]12 (stereo not given in full)	none
COc1ccccc1OCC(=O)Nc1cc(Cl)ccc1N1CCCCC1	Pf growth 48h 10µM, Pf growth 96h inconclusive
COc1ccc(OCCCC(=O)NCCc2ccc(OC)c(OC)c2)cc1	none
CN(C)C(=O)Oc1ccc(OCc2n(C)c3ccccc3[n+]2C)cc1	Pf growth 48h inconclusive, Pf growth 96h 2.3µM
CNC[C@H](Cc1ccccc1)NC[C@@H](Cc1cccc2ccccc12)NCCc1ccc(C)cc1	Pf growth 48h 2.6µM, Pf growth 96h 2.9µM
O=C(NCC(c1cccnc1)N1CCN(c2ccc(F)cc2)CC1)Oc1ccccc1 (stereo not given)	Pf growth 48h 8.28µM, Pf growth 96h inconclusive
CCCc1ccc2oc(C(=O)N(C)Cc3cnccn3)c(C)c2c1	Pf growth 96h 10µM
Cc1cc(NS(=O)(=O)c2ccc(NC(=O)COc3ccccc3C(C)(C)C)cc2)no1	Pf growth 96h 10.4µM
Cc1cccc(NC(=O)COC(=O)c2cc(C)n(C3CC3)c2C)c1	Pf growth 48h 9.3µM, Pf growth 96h inconclusive
CCOC(=O)N1CCN(C(=O)c2cc3cc(C)ccc3[nH]2)CC1	Pf growth 96h inconclusive, SARS PLP yeast inconclusive
COc1ccccc1OCC(=O)Nc1cc(C(F)(F)F)ccc1-n1cncn1	Pf growth 48h 9.3µM, Pf growth 96h inconclusive
O=S(=O)(c1cccc2cccnc12)N1CCN(c2ccc(F)cc2)CC1	Pf growth 96h 15µM
O=[N+]([O-])c1cccc(CN2CCCCCC2)c1	none
CCN(CC)S(=O)(=O)c1cccc(NC(=O)COC(=O)c2ccc(Br)o2)c1	none (no result: Pf growth 48h)
CCCn1c(=N)c(S(=O)(=O)c2ccc(F)cc2)cc2c(=O)n3cccc(C)c3nc21	Pf growth 96h inconclusive
O=C(Nc1ccsc1C(=O)NC1CCCCC1)c1ccc(F)cc1	Pf growth 48h 1.7µM, Pf growth 96h 1.7µM
O=C(c1ccco1)[C@@H]1[C@@H]2C(=O)N(c3ccccc3)C(=O)[C@@H]2C2c3ccccc3C=CN21 (stereo not given in full)	Pf growth 96h 4.7µM
Cc1ccccc1C(=O)NC1CCN(CC(=O)Nc2ccccc2Cl)CC1	Pf growth 96h 0.93µM
O=C(CCNS(=O)(=O)c1ccc(OC(F)(F)F)cc1)NCCc1c[nH]c2ccccc12	Pf growth 48h inconclusive, Pf growth 96h 10µM
Cc1cccc(C)c1NC(=O)C(c1ccccc1)N1CCN(c2ccc(F)cc2)CC1 (stereo not given)	none (no result: Pf growth 48h, Pf growth 96h, SARS PLP yeast)
O=C(CN1CCCCC1)Nc1ccc(NC(=O)c2ccccc2Cl)cc1Cl	Pf growth 96h 15µM
COc1ccc(S(=O)(=O)Nc2cc(C(=O)NCCC(C)C)ccc2N2CCOCC2)cc1	Pf growth 48h 8.28µM, Pf growth 96h inconclusive
CC(c1nnc(SCC(=O)Nc2cc([N+](=O)[O-])ccc2F)n1Cc1ccccc1)N(C)C (stereo not given)	Pf growth 48h 8.28µM, Pf growth 96h 5.22µM
COC(=O)Cc1cc(=O)[nH]c(/N=C(\N)Nc2cccc(C)c2)n1	Pf growth 96h 11.7µM
COc1ccc(OC)c(S(=O)(=O)Nc2ccc(F)cc2)c1	none (no result: Pf growth 96h)
CC(=O)Nc1cnc(-c2ccccc2C(F)(F)F)cn1	none (no result: Pf growth 48h, Pf growth 96h, SARS PLP yeast)
COC(=O)c1nn(-c2ccc3c(c2)CCN3C(C)=O)cc1O	Pf growth 48h 1.3µM
Cc1cnc(NC(=O)CN2C(=O)C3CC=CCC3C2=O)s1 (stereo not given)	none
COc1ccccc1OCC(=O)Nc1cc(S(=O)(=O)N2CCCCC2)ccc1N1CCCCC1	Pf growth 48h 5.2µM, Pf growth 96h 2.1µM
O=C(CN1C(=O)c2ccccc2S1(=O)=O)Nc1ncc([N+](=O)[O-])s1	none
CCc1ccc(N/C(SC)=C(/C#N)C(N)=O)cc1	AMA1 RON2 block inconclusive
CCCCNC(=S)N(C)/N=C/c1c(C)[nH]c2ccccc12	Pf growth 48h inconclusive, Pf growth 96h 11.7µM
CCCN(CCC)C(=O)CC(c1ccccc1)c1ccc(C)cc1O (stereo not given)	Pf growth 96h inconclusive (no result: Pf growth 48h)
COc1ccc(S(=O)(=O)Nc2cc(C(=O)NCCCOC(C)C)ccc2N2CCOCC2)cc1	Pf growth 96h inconclusive
COP(=O)(OC)C(=NNS(=O)(=O)c1ccc(C)cc1)c1ccccc1	none (no result: Pf growth 48h, Pf growth 96h, SARS PLP yeast)
CCCCNC(=S)N(C)/N=C/c1c(F)c(F)c(F)c(F)c1F	none
CCOC(=O)c1c(N)sc(C(O)(C(F)(F)F)C(F)(F)F)c1-c1ccc(OC)cc1OC	Pf growth 48h 11.7µM, Pf growth 96h inconclusive
CCOc1cccc(N2C(=O)CC(N3CCN(c4nc5ccccc5s4)CC3)C2=O)c1 (stereo not given)	Pf growth 48h inconclusive, Pf growth 96h inconclusive
Clc1ccc(-n2nnnc2-c2cnc(-c3ccncc3)nc2-c2cccs2)cc1	Pf growth 48h 4.7µM, Pf growth 96h inconclusive
CCc1nccn1S(=O)(=O)c1cc(OC)ccc1OC	none
O=C(Nc1ccccc1)NC1CCCCCCC1	none (no result: Pf growth 48h, Pf growth 96h, SARS PLP yeast)
FC(F)Oc1ccc(-c2csc(=Nc3cccnc3)n2CC2CCCO2)cc1 (stereo not given)	Pf growth 48h inconclusive, Pf growth 96h 13µM
CC12CN3CC(C)(CN(C1)C3c1ccc(Cl)cc1)C2 (stereo not given)	none
C=C1c2c(Cl)ccc(O)c2C(O)=C2C(=O)[C@@]3(O)C(O)=C(C(N)=O)C(=O)[C@@H](N(C)C)[C@@H]3[C@@H](O)[C@H]12	Pf growth 48h 4.1µM, Pf growth 96h 0.72µM (no result: AMA1 RON2 block, SARS PLP yeast)
CSc1nc(SCC(=O)NCc2ccco2)c2c3c(sc2n1)COC(C)(C)C3	Pf growth 48h inconclusive
COc1cccc(C2=CC(=O)C[C@H](c3ccc(F)cc3)C2)c1	Pf growth 48h 2.33µM, Pf growth 96h inconclusive
COc1cc(/C=N/NC(=O)c2c(-c3ccccc3)noc2C)cc(OC)c1OC	Pf growth 96h inconclusive
Cc1nc(-c2ccc(NC(=O)C3CC3)cc2)cs1	none
C[n+]1cccc(/C=N/Nc2nc(Cl)c(C#N)c(Cl)c2Cl)c1	Pf growth 48h inconclusive
NS(=O)(=O)c1cccc(NC(=O)c2ccccc2NS(=O)(=O)c2ccc(F)cc2)c1	none
CCOC(=O)c1sc(=S)n(C)c1NC(=O)c1ccc(OC)cc1	none
O=C(O)c1ccccc1Nc1cccc(C(F)(F)F)c1	Pf growth 96h 2.39µM!

Compound activity: PubChem BioAssay, National Center for Advancing Translational Sciences (NCATS)
